Data from PubChem BioAssay AID1159580 (chemical genetic matrix, 2015).
The whole screen tested about 5,500 compounds, of which about 2,000 (36%) were called active. Roughly 18% stayed inconclusive and do not appear here. No stated cut-off is given here; in the data, active means normalized growth mostly below about 0.91 (no sharp cut-off); inconclusive means no clear call, values can overlap the other calls; inactive means mostly above about 0.92. The list shows a part of the results.

Assay: chemical genetic growth profiling, strain panel (AID 1159580);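 further: tested at 20 µM; growth read once vehicle control cultures reached saturation at 30 °C; 1 = growth at the plate median or of vehicle wells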
Settings: S. cerevisiae deletion strains, growth OD
[1] = locus YAR019C, strain CDC15, stronger effect = lower value
[2] = locus YBL105C, strain PKC1, stronger effect = lower value
[3] = locus YBR135W, strain CKS1, stronger effect = lower value
[4] = locus YBR136W, strain MEC1, stronger effect = lower value
[5] = locus YBR160W, strain CDC28, stronger effect = lower value
[6] = locus YDL017W, strain CDC7, stronger effect = lower value
[7] = locus YDL028C, strain MPS1, stronger effect = lower value
[8] = locus YDL101C, strain DUN1, stronger effect = lower value
[9] = locus YDL108W, strain KIN28, stronger effect = lower value
[10] = locus YDL132W, strain cdc53, stronger effect = lower value
[11] = locus YDL214C, strain PRR2, stronger effect = lower value
[12] = locus YDR052C, strain DBF4, stronger effect = lower value
[13] = locus YDR054C, strain cdc34, stronger effect = lower value
[14] = locus YDR226W, strain ADK1, stronger effect = lower value
[15] = locus YDR477W, strain SNF1, stronger effect = lower value
[16] = locus YER123W, strain YCK3, stronger effect = lower value
[17] = locus YER133W, strain GLC7, stronger effect = lower value
[18] = locus YFL009W, strain cdc4, stronger effect = lower value
[19] = locus YFL029C, strain CAK1, stronger effect = lower value
[20] = locus YFR003C, strain YPI1, stronger effect = lower value
[21] = locus YFR019W, strain FAB1, stronger effect = lower value
[22] = locus YFR028C, strain CDC14, stronger effect = lower value
[23] = locus YGR040W, strain KSS1, stronger effect = lower value
[24] = locus YGR052W, strain FMP48, stronger effect = lower value
[25] = locus YGR092W, strain DBF2, stronger effect = lower value
[26] = locus YHR030C, strain SLT2, stronger effect = lower value
[27] = locus YHR079C, strain IRE1, stronger effect = lower value
[28] = locus YHR082C, strain KSP1, stronger effect = lower value
[29] = locus YHR205W, strain SCH9, stronger effect = lower value
[30] = locus YIL147C, strain SLN1, stronger effect = lower value
[31] = locus YJL095W, strain BCK1, stronger effect = lower value
[32] = locus YJL128C, strain PBS2, stronger effect = lower value
[33] = locus YJL157C, strain FAR1, stronger effect = lower value
[34] = locus YJR016C, strain ILV3, stronger effect = lower value
[35] = locus YJR066W, strain TOR1 (second series), stronger effect = lower value
[36] = locus YJR066W, strain TOR1, stronger effect = lower value
[37] = locus YKL048C, strain ELM1, stronger effect = lower value
[38] = locus YKL067W, strain YNK1, stronger effect = lower value
[39] = locus YKL101W, strain HSL1, stronger effect = lower value
[40] = locus YKL193C, strain SDS22, stronger effect = lower value
[41] = locus YKL203C, strain TOR2, stronger effect = lower value
[42] = locus YLR113W, strain HOG1, stronger effect = lower value
[43] = locus YLR133W, strain CKI1, stronger effect = lower value
[44] = locus YLR403W, strain SFP1, stronger effect = lower value
[45] = locus YML070W, strain DAK1, stronger effect = lower value
[46] = locus YMR001C, strain CDC5, stronger effect = lower value
[47] = locus YMR205C, strain PFK2 (second series), stronger effect = lower value
[48] = locus YMR277W, strain FCP1, stronger effect = lower value
[49] = locus YNL006W, strain LST8, stronger effect = lower value
[50] = locus YNL020C, strain ARK1, stronger effect = lower value
[51] = locus YNL161W, strain CBK1, stronger effect = lower value
[52] = locus YNL183C, strain NPR1, stronger effect = lower value
[53] = locus YNL207W, strain RIO2, stronger effect = lower value
[54] = locus YNL222W, strain SSU72, stronger effect = lower value
[55] = locus YNL307C, strain MCK1 (second series), stronger effect = lower value
[56] = locus YOL078W, strain AVO1, stronger effect = lower value
[57] = locus YOL136C, strain PFK27, stronger effect = lower value
[58] = locus YOR061W, strain CKA2, stronger effect = lower value
[59] = locus YOR119C, strain RIO1, stronger effect = lower value
[60] = locus YOR231W, strain MKK1, stronger effect = lower value
[61] = locus YOR329C, strain SCD5, stronger effect = lower value
[62] = locus YPL031C, strain PHO85, stronger effect = lower value
[63] = locus YPL153C, strain RAD53, stronger effect = lower value
[64] = locus YPL204W, strain HRR25, stronger effect = lower value
[65] = locus YPL209C, strain IPL1, stronger effect = lower value
[66] = locus YPL256C, strain CLN2, stronger effect = lower value
[67] = locus YPR025C, strain CCL1, stronger effect = lower value
[68] = locus YPR106W, strain ISR1, stronger effect = lower value
[69] = locus YPR111W, strain DBF20, stronger effect = lower value
[70] = strain NNK1, stronger effect = lower value
[71] = strain TSCII, stronger effect = lower value

Measured: normalized growth

O=[N+]([O-])/C=C/c1ccc(F)cc1
active: [1] 0.0937 | [2] 0.0926 | [3] 0.0816 | [4] 0.0978 | [5] 0.091 | [6] 0.0902 | [7] 0.0982 | [8] 0.107 | [9] 0.102 | [10] 0.0889 | [11] 0.091 | [12] 0.0848 | [13] 0.0951 | [14] 0.0885 | [15] 0.1 | [16] 0.102 | [17] 0.0933 | [18] 0.0899 | [19] 0.0948 | [20] 0.0906 | [21] 0.0982 | [22] 0.0877 | [23] 0.104 | [24] 0.113 | [25] 0.0999 | [26] 0.111 | [27] 0.117 | [28] 0.121 | [29] 0.00904 | [30] 0.0998 | [31] 0.109 | [32] 0.0952 | [33] 0.0885 | [34] 0.0868 | [35] 0.0953 | [36] 0.114 | [37] 0.113 | [38] 0.087 | [39] 0.0964 | [40] 0.0853 | [41] 0.107 | [42] 0.129 | [43] 0.099 | [44] -0.000358 | [45] 0.0913 | [46] 0.0877 | [47] 0.0893 | [48] 0.0903 | [49] 0.0904 | [50] 0.102 | [51] 0.0853 | [52] 0.124 | [53] 0.091 | [54] 0.0861 | [55] 0.11 | [56] 0.0833 | [57] 0.0966 | [58] 0.0873 | [59] 0.112 | [60] 0.106 | [61] 0.0906 | [62] 0.0996 | [63] 0.101 | [64] 0.102 | [65] 0.0882 | [66] 0.135 | [67] 0.0876 | [68] 0.0871 | [69] 0.0892 | [70] 0.096 | [71] 0.0924

C/C(=C\c1ccc2c(c1)OCO2)[N+](=O)[O-]
active: [1] 0.0944 | [2] 0.089 | [3] 0.0821 | [4] 0.0972 | [5] 0.096 | [6] 0.103 | [7] 0.108 | [8] 0.101 | [9] 0.107 | [10] 0.121 | [11] 0.0871 | [12] 0.302 | [13] 0.1 | [14] 0.112 | [15] 0.0948 | [16] 0.0987 | [17] 0.0948 | [18] 0.0975 | [19] 0.0944 | [20] 0.123 | [21] 0.0927 | [22] 0.108 | [23] 0.0949 | [24] 0.11 | [25] 0.0972 | [26] 0.107 | [27] 0.113 | [28] 0.12 | [29] 0.00121 | [30] 0.108 | [31] 0.107 | [32] 0.124 | [33] 0.084 | [34] 0.0841 | [35] 0.0942 | [36] 0.105 | [37] 0.106 | [38] 0.0865 | [39] 0.0966 | [40] 0.0838 | [41] 0.107 | [42] 0.126 | [43] 0.0901 | [44] -0.000823 | [45] 0.0897 | [46] 0.0887 | [47] 0.0868 | [48] 0.0888 | [49] 0.0816 | [50] 0.0897 | [51] 0.0823 | [52] 0.114 | [53] 0.091 | [54] 0.0831 | [55] 0.0968 | [56] 0.0833 | [57] 0.0926 | [58] 0.0859 | [59] 0.11 | [60] 0.108 | [61] 0.0841 | [62] 0.0922 | [63] 0.101 | [64] 0.0962 | [65] 0.0837 | [66] 0.128 | [67] 0.0836 | [68] 0.0862 | [69] 0.142 | [70] 0.0961 | [71] 0.0923
